# Bioassay records: PubChem BioAssay, National Center for Advancing Translational Sciences (NCATS)
# This excerpt belongs to a sample that is enriched for hits.
# PKM2 inhibitor – PKM2 (human) enzyme inhibition. purified PKM2, ATP generation, Kinase-Glo luminescence. Potency, µM (doses to about 57.5 µM), inactives show top-dose activity change, negative = inhibition, actives largely listed as inhibitors. 260,000 tested, 0.058% active; also: potency is read from the fitted curve at half-maximal effect; nearly all actives have a fitted effect of over 60% in size
# Target sequence (P14618 whole entry, looked up): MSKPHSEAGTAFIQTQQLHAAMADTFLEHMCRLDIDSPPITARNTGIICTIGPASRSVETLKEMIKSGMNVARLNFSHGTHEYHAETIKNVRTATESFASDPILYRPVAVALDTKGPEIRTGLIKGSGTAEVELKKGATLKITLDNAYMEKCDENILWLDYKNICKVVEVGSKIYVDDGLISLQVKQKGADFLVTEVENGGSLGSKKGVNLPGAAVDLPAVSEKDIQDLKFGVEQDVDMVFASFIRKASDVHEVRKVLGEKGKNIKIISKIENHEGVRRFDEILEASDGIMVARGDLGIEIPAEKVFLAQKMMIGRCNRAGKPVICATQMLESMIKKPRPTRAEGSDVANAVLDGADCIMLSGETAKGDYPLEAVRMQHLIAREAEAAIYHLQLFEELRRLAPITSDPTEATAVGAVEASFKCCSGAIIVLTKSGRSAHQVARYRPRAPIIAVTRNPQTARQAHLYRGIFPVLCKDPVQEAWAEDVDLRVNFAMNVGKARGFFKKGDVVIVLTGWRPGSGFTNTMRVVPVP
#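 Coupled luciferase luminescence (Kinase-Glo) detects ATP generated from 0.1 mM ADP and 0.5 mM PEP in imidazole buffer pH 7.2 with KCl, MgCl2; 1 h at room temperature. Enzyme at intermediate activity; normalized to uninhibited and no-enzyme controls.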
# PKM2 inh dose – dose-dependently blocks human pyruvate kinase M2 activity; purified hPK-M2, Kinase-Glo ATP luminescence, 1 h; AID 2263; Potency, µM (titrated, usually from 57.5 µM), for inactives: at the highest dose activity change, negative = inhibition, usual class: inhibitors; 55 tested, 50% active; shares compounds with PKM2 inhibitor
# PKM2 FLuc cs – counter-screen for pyruvate kinase M2 inhibitors: firefly luciferase inhibition; shares compounds with PKM2 inhibitor; Kinase-Glo firefly luciferase, luminescence, 8 min; Potency, µM (doses to about 57.5 µM), for inactives: at the top dose activity, negative = inhibition, usual class: inhibitors; 55 tested, 30% active; AID 2265
# PKM2 inh LDH – blocks human pyruvate kinase M2 in LDH-coupled assay | shares compounds with PKM2 inhibitor | purified hPK-M2, LDH-coupled NADH fluorescence kinetic | Potency, µM (top dose mostly 57.5 µM), without a hit: at the top dose activity change, negative = inhibition, actives largely listed as inhibitors | 55 tested, under 10 active
# * = called active by the depositor; ? = inconclusive; · = no result given; [ ] = remark or other dose. Calls follow the shape of the dose curve; as a rule, active = well fitted curve in the direction sought with a large enough effect; inconclusive = small, poorly fitted or top-dose-only effect, or another doubt; inactive = no such curve, though single readings can be large; an effect the other way counts as inactive or inconclusive.
SMILES,PKM2 inhibitor,others
O=C(CNC(=O)c1ccc(Br)o1)OCC(=O)c1cccc([N+](=O)[O-])c1,59%,
O=C1C=CC(=O)N1c1cccc(-c2ccccc2)c1,70%,
Cc1nn(CCC(=O)N2CCN(S(=O)(=O)c3ccccc3)CC2)c(C)c1C,83%,
CC(=O)c1ccccc1OC(=O)CCN1C(=O)c2ccccc2C1=O,47%,
Cc1c(CCC(=O)NC2CC2)c(=O)oc2cc(O)ccc12,35%,
Cn1c(N=Nc2ccccc2)nc2ccccc21,5.6µM*,PKM2 inh dose=13µM*;PKM2 FLuc cs=5.2µM*;PKM2 inh LDH=30%
Nc1c(S(=O)(=O)c2cccc(Cl)c2)c2nc3ccccc3nc2n1/N=C/c1ccc(O)c(O)c1,36%,
O=C(CCc1ccccc1)Nc1ccc(S(=O)(=O)Nc2nccs2)cc1,37%,
COc1ccc(-c2nn(-c3ccccc3)cc2/C=N/NS(=O)(=O)c2ccccc2)cc1,1%,
O=C(Nc1nc2ccccc2n1CCOc1ccccc1)c1ccco1,-6%,
O=C(c1cc(S(=O)(=O)N2CCOCC2)ccc1Cl)N1CCN(c2ccccn2)CC1,87%,
CCOC(=O)c1c(-c2ccc(C)o2)csc1NC(=S)NC(=O)c1cccs1,37%,
Fc1ccccc1-c1ccc(-c2nc3ccc(Cl)cn3c2Nc2ccc(Cl)cc2)o1,·,PKM2 inh dose=14%;PKM2 FLuc cs=5%;PKM2 inh LDH=2%
COc1ccc(-c2nc3ccccn3c2Nc2ccccc2C)cc1,·,PKM2 inh dose=?;PKM2 FLuc cs=0%;PKM2 inh LDH=-28%
CC(NC(=O)Cc1cccs1)c1ccccc1 (stereo not given),122%,
Cc1ccc(-c2nc3c(c(=O)[nH]c(=O)n3Cc3ccccc3)n2C)o1,48%,
O=C(CSc1nncc2ccccc12)Nc1cccc(O)c1,51%,
Cn1c(NCc2c[nH]c3ccccc23)nc2ccccc21,53%,
Cc1ccccc1Nc1c(-c2ccccc2)nc2cccc(C)n12,·,PKM2 inh dose=4%;PKM2 FLuc cs=-2%;PKM2 inh LDH=?
Cc1cc(C)n2c(Nc3ccc4c(c3)OCCO4)c(-c3ccc(C)o3)nc2n1,43%,
O=C(O)/C=C/C(=O)c1ccc2c(c1)NC(=O)CO2,40%,
COc1cccc(/C=N/NC(=O)c2cc3c(OC)cccc3[nH]2)c1O,17%,
CC(C)CN(C(=O)CSc1nnnn1-c1ccccc1)c1c(N)n(CC(C)C)c(=O)[nH]c1=O,37%,
Cc1ccc2nc(-c3ccccn3)[nH]c2c1,16µM*,
CC(=O)c1c(C)[nH]c(C(=O)N(C)C(c2ccccc2)c2ccccc2)c1C,54%,
SMILES,PKM2 inhibitor,others
O=S(=O)(/N=C(/Nc1ccc(Cl)cc1Cl)c1ccccc1)c1cccs1,87%,
CCC(C)OC(=O)c1[nH]c2c(c1C)C(=O)CC(c1ccc(N(C)C)cc1)C2 (stereo not given),35%,
CC(=O)N1[C@H](C)C=C[C@]1(Cc1ccccc1)C(=O)NCc1ccc(C)o1,52%,
O=C(CC(Nc1ccc(F)cc1)C(=O)OCC(=O)c1cccs1)c1ccccc1 (stereo not given),42%,
O=[N+]([O-])c1cccc(S(=O)(=O)c2ccc(NCCO)c([N+](=O)[O-])c2)c1,69%,
Cc1ccc(OCc2nnc(SC(C)C(=O)O)n2-c2ccccc2)cc1 (stereo not given),42%,
CCOc1cc(/C=C\[N+](=O)[O-])ccc1OCC(=O)Nc1ccccc1C,42%,
CN1CCC(N(CCc2ccccc2)C(=O)CCC(=O)O)CC1,3%,
O=C1C(c2cc(=O)c3ccccc3[nH]2)=C(O)c2ccccc21,11µM*,PKM2 inh dose=16µM*;PKM2 FLuc cs=-13%;PKM2 inh LDH=?
Cc1ccc2nc(-c3ccco3)c(Nc3ccccc3)n2c1,·,PKM2 inh dose=-1%;PKM2 FLuc cs=-1%;PKM2 inh LDH=?
CCNS(=O)(=O)c1ccc(NC(=O)c2ccc(Cn3cc(Br)cn3)o2)cc1,72%,
NC(=O)CC(NC(=O)Cc1ccc(Br)cc1)c1ccc(NCCc2ccccc2F)c([N+](=O)[O-])c1 (stereo not given),60%,
COC(=O)[C@@]1(Cc2ccc(F)cc2)[C@H]2c3cc(C(=O)N(C)C)n(CCc4ccc(O)c(O)c4)c3C[C@H]2CN1C(=O)c1ccccc1,42%,
CCOC(=O)c1c(C)[nH]c(C(=O)COC(=O)c2ccc(N3CCCC3=O)cc2)c1C,-17%,
Brc1ccc(-c2nc(-c3ccccn3)no2)o1,18µM*,
Cc1ccc(-c2cc(-c3ccc(F)cc3)c(C#N)c(N)n2)o1,48%,
CCOC(=O)C1(CCCc2ccccc2)CCN(Cc2cnn(C)c2)CC1,55%,
COc1ccccc1CNC(=O)C1CCN(S(=O)(=O)c2ccc3c(c2)OCCCO3)CC1,49%,
O=C(Nc1cc([N+](=O)[O-])ccc1N1CCCC1)c1ccco1,49%,
CC(C)(C)C(=O)/C(=C\c1ccc([N+](=O)[O-])cc1)n1cncn1,49%,
Cc1cc(NC(=O)c2ccccc2)ncc1NC(=O)c1ccco1,?,PKM2 inh dose=16µM*;PKM2 FLuc cs=?;PKM2 inh LDH=-13%
Cc1cc(NC(=O)CSc2ccc(-c3ccc(F)cc3)nn2)no1,70%,
O=C(O)/C=C/C(=O)Nc1ccccc1SC(F)(F)F,52%,
O=c1[nH]c(C(F)(F)F)nc2ccccc12,-23%,
C=CCOC(=O)C1=C(C)NC(=O)NC1c1cc(Cl)cc(Cl)c1OC (stereo not given),48%[11.5 µM],
CCc1ccccc1Nc1nn2c(=O)c3ccc(C(=O)NCc4ccccn4)cc3nc2s1,34%,
COc1ccc(S(=O)(=O)Nc2ccc(F)c(Cl)c2)cc1OC,109%,
